A selection: hits, their analogues and other compounds. The true share with any hit is near 12%.
CHOP inhibitor = blocks CHOP induction under ER stress | CHO-K1 CHOP-promoter luciferase, tunicamycin-induced, 15-18 h | inhibition, % at 10 µM | 3.8% of 220,000 active;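 active means compounds that reduced the stress-induced luciferase reporter signal by more than about 70% of percent inhibition, limit read from the data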;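 further: 0% = tunicamycin plus vehicle and 100% = wells without tunicamycin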
WT yeast gro inh = growth inhibition of WT yeast, mitochondrial fusion screen | AID 1362 | inhibition, % at 10 µM | 2.1% of 190,000 active | mitochondrial fusion phenotypic screen, WT strain; in the data active means inhibition above about 58%; tested in S. cerevisiae
L major viab = inhibitors of Leishmania major promastigote growth; AID 1063; Leishmania major promastigotes, resazurin fluorescence viability; 9% of 200,000 active; inhibition, % at 10 µM; in the data active means inhibition above about 50%;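 further: promastigotes grown with compound for 44 hours at 28 °C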
Arbovirus anti = arbovirus infection inhibition | arbovirus infection cell-based antiviral screen | 0.37% of 200,000 active | inhibition, % at 10 µM; in the data active means inhibition above about 30%
Numbers without * were called inactive; / = no result shown.

SMILES	CHOP inhibitor	WT yeast gro inh	L major viab	Arbovirus anti
COc1ccccc1/C=C(/C(=O)OCC(=O)NCc1ccccc1)c1ccccc1	62	37	62*	6
Cc1cc(C)nc(NC2=NCCN2C(=S)Nc2ccc(C)c(C)c2)n1	6	/	/	/
COc1ccc(/C=N/NC(=O)CC(=O)N/N=C/c2ccc(OC)cc2)cc1	2	5	37	3
c1ccc(-c2c[n+]3c(n2-c2ccccc2)CCC3)cc1	-38	/	/	/
Cc1ccc(SCc2nc3ccccc3[nH]2)cc1	-13	26	20	5
CC(C)Oc1ccc(CNCC2(O)CCOC(C)(C)C2)cc1 (stereo not drawn)	21	15	44	-7
O=C(COC(=O)c1ccc2[nH]c3c(c2c1)CCCC3)Nc1ccccc1	-18	-2	88*	-4
Fc1ccc(CNC(=S)NC2CCCCCC2)cc1	5	71*	17	4
Cc1ccc(NC(=O)N(CCCN2CCOCC2)Cc2cccnc2)cc1C	22	8	65*	17
C=CCn1c(SCc2csc(-c3ccc(Cl)cc3)n2)nnc1-c1ccccc1OC	16	57	70*	-31
Cc1cc(C)n(-c2nc(SCCN(C)C)c3c4c(sc3n2)COC(C)(C)C4)n1	21	-18	101*	-14
CCOc1ccc(-c2cc(C(=O)OC)[nH]n2)cc1	19	-18	19	6
O=C(NC1(C(F)(F)F)NC(=O)N(Cc2cccnc2)C1=O)c1ccccc1 (stereo not drawn)	13	-6	-5	8
O=C(CCCN1C(=O)/C(=C/c2ccccc2Cl)SC1=S)NNC(=O)c1ccccc1	86*	-5	29	5
O=c1cc(NCc2ccc3c(c2)OCO3)[nH]c(=O)n1-c1ccc(Cl)cc1	27	11	-6	-1
CCCn1c(=O)c2ccccc2n2c(SCc3cc(=O)oc4ccc5ccccc5c34)nnc12	35	-17	62*	3
Cc1ccccc1-c1noc(C23CC4CC(CC(C4)C2)C3)n1	-8	81*	-2	-7
Cc1oc(-c2cccc(C(F)(F)F)c2)nc1CN1CCOCC1	33	1	1	11
CC(C)(C)c1cc(C(=O)N/N=C/c2ccccc2O)n(-c2ccccc2)n1	64	-14	99*	-3
COc1cc(C(CC(=O)O)n2cnnn2)ccc1OC(C)C (stereo not drawn)	-1	4	-6	-1
Cc1cc(C)c(OCCCCCNCCO)c(C)c1	27	-1	90*	-25
COC1(NS(=O)(=O)c2ccc(Br)cc2)C(C)=CC(=O)C=C1C	-61	-6	-8	2
COc1ccc(/C=N/n2c(SC)nnc2-c2ccccc2)cc1C	37	24	63*	-24
O=c1[nH]ncc(N2CCN(C(c3ccccc3)c3ccccc3)CC2)c1Cl	50	69*	93*	-26
COc1ccc(/C=C/C(=O)Nc2sc(Cc3ccccc3)c(C)c2C(N)=O)cc1	75*	-4	39	-4
SMILES	CHOP inhibitor	WT yeast gro inh	L major viab	Arbovirus anti
CC(C)(C)c1ccc(C2CC2C(=O)N/N=C\c2cc3ccccc3nc2Cl)cc1 (stereo not drawn)	0	22	3	8
O=C(NC(=S)N1CCCCC1)c1cccs1	1	-3	55*	6
N#C/C(=C\c1ccc(Cl)s1)C(=O)N1CCN(c2ccccc2)CC1	25	-2	27	18
Oc1ccccc1N=Cc1ccc[nH]1	9	48	100*	-42
COC(=O)CCCC(=O)NC(C)c1cnn(-c2ccccc2C)c1C (stereo not drawn)	-14	0	-10	3
CCOc1ccc(S(=O)(=O)N(CC)CC)cc1NS(=O)(=O)c1ccc(F)c(F)c1F	-3	7	60*	12
CCN(CC)CCC(c1ccc2c(c1)OCO2)c1c(O)cc(OC)cc1OC (stereo not drawn)	-8	/	/	/
O=C(Nc1ccccc1-c1ccccc1)C1CCCC1	7	0	0	2
Cc1cc(C)n2ncc(/C(N)=N/OC(=O)Nc3ccccc3)c2n1	-3	/	/	/
COc1ccc([N+](=O)[O-])cc1N(CC(O)CN(CC(C)C)CC(C)C)S(=O)(=O)c1ccccc1 (stereo not drawn)	-6	2	11	-17
CCOc1ccc(NS(=O)(=O)c2ccc(NC(=O)C3CCCO3)cc2)cc1 (stereo not drawn)	0	32	-4	10
C/C=C/c1ccc(OCCCCN2CCN(CC)CC2)c(OC)c1	45	-3	86*	-8
Cc1ccsc1CNC12CC3CC(CC(C3)C1)C2	26	6	3	-5
CC(=O)Nc1ccc(S(=O)(=O)NCc2ccc(C)cc2)cc1	76*	/	-6	8
OC1(c2ccc3ccccc3c2)CCN(Cc2ccccc2)C1 (stereo not drawn)	5	13	94*	0
CCOCC(=O)Nc1c(C(=O)Nc2ccccc2OC)oc2ccccc12	-10	-2	0	-8
COc1ccc2c(c1)c1nnc(SC)nc1n2C	18	47	96*	-4
COc1ccccc1NC(=O)c1ccc2snnc2c1	-14	15	99*	-5
O=c1c2[nH]c3ccccc3c2ncn1CCN1CCNCC1	89*	0	-2	-9
COc1ccc(NC(=O)CNc2cc(S(=O)(=O)N3CCOCC3)ccc2NCC2CCCO2)cc1 (stereo not drawn)	26	-12	3	-12
C/C(=N\NC(=O)c1ccncc1)C12CC3CC(CC(C3)C1)C2	-22	-10	-2	-5
COc1ccc(/C=C(/NC(=O)c2ccccc2)C(=O)NC2CCS(=O)(=O)C2)cc1 (stereo not drawn)	-12	-9	-4	8
CCCCNc1cc(C)nc(NCc2ccccc2)n1	/	55	101*	-40
Cc1ccc(S(=O)(=O)N(C)CC(=O)O/N=C(\N)c2cccc([N+](=O)[O-])c2)cc1	-7	-7	-3	4
O=C(OC(C(=O)Nc1ccc([N+](=O)[O-])cc1Br)c1ccccc1)c1ccccc1 (stereo not drawn)	17	4	100*	7
SMILES	CHOP inhibitor	WT yeast gro inh	L major viab	Arbovirus anti
CC(=O)OCCNc1cc(SC(C)C)c2nonc2c1[N+](=O)[O-]	4	11	6	18
CCC(C)C(=O)Nc1nc(C)c(-c2csc(Nc3cc(OC)ccc3OC)n2)s1 (stereo not drawn)	51	28	57*	-17
CN(C)Cc1ccccc1Sc1ccc(Br)cc1	34	-12	14	-8
CCOC(=O)c1c(CSc2ccccc2)n(C)c2ccc(O)c(CN3CCOCC3)c12	38	18	22	-1
CC(=O)c1cc(CN2CCN(C3CCN(C(C)C)CC3)C(CCO)C2)cs1 (stereo not drawn)	-14	2	1	3
CCN(CCS(=O)(=O)c1ccc(Cl)cc1)C(=O)Nc1ccc(Cl)cc1	20	/	/	/
Cc1cccc(C)c1OCC(O)CN1CCC(CN2C(=O)c3cccc4cccc(c34)C2=O)CC1 (stereo not drawn)	79*	42	93*	-40
COc1ccc(Br)cc1CNC(=O)Cc1c(C(=O)O)[nH]c2ccc(Cl)cc12	47	12	-19	3
O=c1oc2ccccc2cc1-c1csc(NN=C2CCCCC2)n1	-41	16	33	-21

Screening results: PubChem, several laboratories
